# “And” between values parts separate entries of the source, which are not always exact repeats. Equal entries are not always repeated. Results filed as inconclusive are left out. The source made the active and inactive calls. Calls follow the shape of the dose curve; as a rule, active = well fitted inhibition curve with a large enough effect in the signal ratio in the repeat runs (not every such curve was filed as active); inconclusive = weak or mixed curves; inactive = flat fitted curve, though single readings scatter; the % refers to the signal ratio.
# Molecular target: Progesterone receptor (Homo sapiens) (UniProt P06401)
# Test: qHTS assay to identify small molecule antagonists of the progesterone receptor (PR) signaling pathway (AID 1346795)
# Details: PR-UAS-bla HEK293T, beta-lactamase FRET ratio, 16 h; series mostly up to 92.4 µM; activity change, negative = inhibition: at the top concentration
# From the text: National Center for Advancing Translational Sciences [NCATS]
# NIH Chemical Genomics Center [NCGC]
# U.S. Environmental Protection Agency [EPA]
# National Institutes of Environmental Health Sciences [NIEHS]
# National Toxicology Program [NTP]
# U.S. Food and Drug Administration [FDA]
# Progesterone receptor (PR), a nuclear hormone receptor, plays an important role in development, metabolic homeostasis and reproduction. […] Endocrine disrupting chemicals (EDCs) and their interactions with steroid hormone receptors like PR causes disruption of normal endocrine function. To identify the compounds that inhibit PR signaling, a PR-UAS-bla GripTite cell line i.e. PR-UAS-bla HEK293T (Invitrogen, Carlsbad, CA, USA) containing a beta-lactamase reporter gene under the control of an Upstream Activator Sequence (UAS) was used to screen Tox21 10K compound library.
# Tox21 Assay Protocol Summary:
# PR-UAS-bla HEK293T cells were dispensed at 3,000 cells/4 uL of assay medium containing 2% charcoal stripped FBS per well into black wall/clear-bottom 1536-well plates using a Multidrop Combi (ThermoFisher Scientific, Waltham, MA) dispenser. After the assay plates were incubated at a 37C and 5% CO2 for 6 hr, 23 nL of compounds dissolved in DMSO, positive controls or DMSO only was transferred to the assay plate by a Pintool station (Kalypsys, San Diego, CA), followed by addition of 1 uL (1nM as final concentration) of Promegestone (R5020) in assay medium using a BioRAPTR FRD (Flying Reagent Dispenser, Aurora Discovery, San Diego, CA). The plates were incubated at 37C and 5% CO2 for 16 hr. Then 1 uL of LiveBLAzer B/G FRET substrate was added using a FRD. After the plates were incubated at room temperature for 2 hours, fluorescence intensity was measured by an Envision plate reader (PerkinElmer, Shelton, CT).
# % is scaled to controls: 0 for no effect and ±100 for the full control effect; potency is read from the fitted curve at half-maximal effect.
# Sequence of Progesterone receptor (Homo sapiens) (P06401 whole entry, looked up): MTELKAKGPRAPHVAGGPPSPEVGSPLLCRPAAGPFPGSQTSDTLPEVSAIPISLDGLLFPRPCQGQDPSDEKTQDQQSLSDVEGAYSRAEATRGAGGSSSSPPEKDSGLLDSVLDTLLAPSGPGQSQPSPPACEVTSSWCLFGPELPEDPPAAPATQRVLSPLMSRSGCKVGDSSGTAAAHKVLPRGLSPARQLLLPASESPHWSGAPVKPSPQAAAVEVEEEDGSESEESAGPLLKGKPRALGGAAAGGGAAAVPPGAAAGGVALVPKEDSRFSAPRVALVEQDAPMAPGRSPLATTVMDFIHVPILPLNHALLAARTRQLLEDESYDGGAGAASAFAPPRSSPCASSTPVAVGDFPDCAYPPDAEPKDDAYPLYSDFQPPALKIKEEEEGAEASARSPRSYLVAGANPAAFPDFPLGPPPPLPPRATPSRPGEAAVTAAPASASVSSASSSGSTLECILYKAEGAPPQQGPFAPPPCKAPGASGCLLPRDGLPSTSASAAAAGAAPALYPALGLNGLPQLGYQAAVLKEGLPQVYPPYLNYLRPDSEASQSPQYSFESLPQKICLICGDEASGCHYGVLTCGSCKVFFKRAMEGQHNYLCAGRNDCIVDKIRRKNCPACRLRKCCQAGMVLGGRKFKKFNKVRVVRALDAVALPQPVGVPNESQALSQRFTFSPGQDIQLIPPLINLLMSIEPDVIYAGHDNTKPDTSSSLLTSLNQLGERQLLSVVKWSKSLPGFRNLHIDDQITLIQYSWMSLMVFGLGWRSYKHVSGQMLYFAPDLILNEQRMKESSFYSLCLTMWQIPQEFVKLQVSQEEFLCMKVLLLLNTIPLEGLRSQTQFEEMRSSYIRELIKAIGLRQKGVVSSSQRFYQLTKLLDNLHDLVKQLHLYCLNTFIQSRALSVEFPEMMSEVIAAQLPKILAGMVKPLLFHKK
Structure (SMILES),Potency,"activity change, negative = inhibition"
O=C1C(I)=CC(=C(c2cc(I)c(O)c(I)c2)c2ccccc2C(=O)O)C=C1I,29.8 µM (active),–
CNC(=O)Oc1cc(C)c(SC)c(C)c1,27.3 µM (active),–
Oc1c(I)cc(I)cc1I,30.6 µM (active),–
OC(Cc1ccccc1Cl)(Cn1[nH]cnc1=S)C1(Cl)CC1 (configuration not stated),24.3 µM (active),–
Clc1ccccc1-c1ccccc1Cl,–,-9.33% (inactive)
CC1COC(Cn2cncn2)(c2ccc(Oc3ccc(Cl)cc3)cc2Cl)O1 (configuration not stated),24.3 µM (active),–
c1ccc2c(c1)Sc1ccccc1N2CC1CN2CCC1CC2 (configuration not stated),26.6 µM (active),–
CCOC(=O)C(O)(c1ccc(Cl)cc1)c1ccc(Cl)cc1,13.8 µM (active) and 13.7 µM (active),–
O=[N+]([O-])c1c(Cl)c(Cl)cc(Cl)c1Cl,–,9.88% (inactive)
CN1CSC(=S)N(C)C1,19.2 µM (active) and 8.61 µM (active),–
CCN(CC)C(=O)Cl,–,3.72% (inactive)
O=S(=O)(C(Cl)(Cl)Cl)C(Cl)(Cl)Cl,–,-23% (inactive)

# — PubChem BioAssay (Tox21)
